Values without a mark were called inactive.
compound: C#CCNC(=O)CCSSCCC(=O)NCCc1ccc(C=O)c(C=O)c1; experiment: lysine labeling ratio R10:1 (500 µM / 50 µM probe), SILAC-ABPP in living cells; higher = lower intrinsic lysine reactivity toward the probe, active = 2 or less; details: HeLa; probe concentrations 500 vs 50 µM
Outline: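 The two probe levels, 50 µM and 500 µM, of an alkyne-tagged, disulfide-linked lysine probe were applied to living light and heavy SILAC HeLa cells in PBS at room temperature, and the labels were run in both forward and reverse orientation. Mixed lysates underwent biotin-azide click chemistry, trypsin digestion, neutravidin capture, DTT release and alkylation before LC-MS/MS on a TIMS-TOF Pro. R is the filtered median high-probe/low-probe MS1 peptide ratio for each lysine, summarised as the median over forward and reverse replicates. Nothing above 20 is reported; such values are set to 20.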

Sequence of UniProt Q13813 (Q13813 whole entry): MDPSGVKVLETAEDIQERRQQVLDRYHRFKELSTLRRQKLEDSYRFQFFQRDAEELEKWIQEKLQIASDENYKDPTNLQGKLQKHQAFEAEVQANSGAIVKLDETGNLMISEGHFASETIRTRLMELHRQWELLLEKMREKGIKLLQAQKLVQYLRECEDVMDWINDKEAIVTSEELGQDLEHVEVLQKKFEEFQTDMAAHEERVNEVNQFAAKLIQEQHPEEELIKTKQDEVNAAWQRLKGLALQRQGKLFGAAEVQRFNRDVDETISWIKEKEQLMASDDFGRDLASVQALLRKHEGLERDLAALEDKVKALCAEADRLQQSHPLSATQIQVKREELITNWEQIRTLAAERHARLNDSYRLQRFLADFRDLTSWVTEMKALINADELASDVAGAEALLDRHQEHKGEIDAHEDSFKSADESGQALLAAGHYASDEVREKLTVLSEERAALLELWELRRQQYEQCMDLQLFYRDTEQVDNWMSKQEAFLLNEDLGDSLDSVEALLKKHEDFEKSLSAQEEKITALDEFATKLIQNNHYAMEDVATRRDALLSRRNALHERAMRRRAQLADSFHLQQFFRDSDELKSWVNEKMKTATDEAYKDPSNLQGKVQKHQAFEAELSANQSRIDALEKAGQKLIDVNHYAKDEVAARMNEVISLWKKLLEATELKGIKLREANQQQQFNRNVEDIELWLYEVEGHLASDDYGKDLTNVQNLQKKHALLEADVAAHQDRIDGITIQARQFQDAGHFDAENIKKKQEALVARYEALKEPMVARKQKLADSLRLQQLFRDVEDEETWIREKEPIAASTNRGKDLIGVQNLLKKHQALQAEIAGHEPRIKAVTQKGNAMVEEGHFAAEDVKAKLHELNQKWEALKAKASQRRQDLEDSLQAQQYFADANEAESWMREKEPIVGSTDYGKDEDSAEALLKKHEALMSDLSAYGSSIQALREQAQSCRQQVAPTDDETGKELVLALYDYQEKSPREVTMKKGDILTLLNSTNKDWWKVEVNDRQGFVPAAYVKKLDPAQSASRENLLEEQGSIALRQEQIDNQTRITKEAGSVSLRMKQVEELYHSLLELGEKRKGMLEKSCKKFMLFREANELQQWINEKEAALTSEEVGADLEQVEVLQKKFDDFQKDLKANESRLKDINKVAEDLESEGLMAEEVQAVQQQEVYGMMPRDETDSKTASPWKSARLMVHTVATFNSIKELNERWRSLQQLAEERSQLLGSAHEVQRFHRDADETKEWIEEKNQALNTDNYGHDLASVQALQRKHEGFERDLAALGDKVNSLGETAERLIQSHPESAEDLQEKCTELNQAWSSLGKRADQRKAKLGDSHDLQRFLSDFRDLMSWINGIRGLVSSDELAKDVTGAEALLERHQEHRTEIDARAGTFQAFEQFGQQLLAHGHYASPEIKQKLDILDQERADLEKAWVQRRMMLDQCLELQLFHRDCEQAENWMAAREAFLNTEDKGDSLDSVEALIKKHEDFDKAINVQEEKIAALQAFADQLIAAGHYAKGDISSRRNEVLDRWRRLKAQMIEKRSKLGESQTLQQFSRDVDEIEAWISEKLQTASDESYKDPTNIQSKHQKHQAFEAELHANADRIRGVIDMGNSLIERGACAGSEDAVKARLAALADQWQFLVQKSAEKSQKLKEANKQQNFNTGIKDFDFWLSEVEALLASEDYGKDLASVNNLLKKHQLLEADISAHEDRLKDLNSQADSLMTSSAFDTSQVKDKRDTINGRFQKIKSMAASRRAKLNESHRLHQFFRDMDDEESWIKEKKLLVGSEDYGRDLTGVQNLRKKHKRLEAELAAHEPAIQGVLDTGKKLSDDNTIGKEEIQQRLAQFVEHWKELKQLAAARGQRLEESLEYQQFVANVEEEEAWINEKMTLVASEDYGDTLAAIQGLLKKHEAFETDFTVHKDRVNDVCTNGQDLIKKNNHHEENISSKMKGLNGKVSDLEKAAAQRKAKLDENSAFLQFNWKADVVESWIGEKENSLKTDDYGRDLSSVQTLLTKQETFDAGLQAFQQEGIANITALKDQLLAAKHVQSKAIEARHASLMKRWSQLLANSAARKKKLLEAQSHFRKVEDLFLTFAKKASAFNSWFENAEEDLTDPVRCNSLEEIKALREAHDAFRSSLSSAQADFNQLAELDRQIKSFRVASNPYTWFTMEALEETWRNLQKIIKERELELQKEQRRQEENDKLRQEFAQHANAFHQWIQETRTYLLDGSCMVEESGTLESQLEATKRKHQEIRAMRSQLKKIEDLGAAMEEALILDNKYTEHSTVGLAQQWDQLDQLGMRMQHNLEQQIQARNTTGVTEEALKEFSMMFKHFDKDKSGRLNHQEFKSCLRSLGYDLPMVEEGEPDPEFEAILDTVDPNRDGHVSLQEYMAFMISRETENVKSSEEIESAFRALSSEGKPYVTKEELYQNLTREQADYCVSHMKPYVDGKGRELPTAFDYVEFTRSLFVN
Sequence of UniProt O75369 (O75369 whole entry): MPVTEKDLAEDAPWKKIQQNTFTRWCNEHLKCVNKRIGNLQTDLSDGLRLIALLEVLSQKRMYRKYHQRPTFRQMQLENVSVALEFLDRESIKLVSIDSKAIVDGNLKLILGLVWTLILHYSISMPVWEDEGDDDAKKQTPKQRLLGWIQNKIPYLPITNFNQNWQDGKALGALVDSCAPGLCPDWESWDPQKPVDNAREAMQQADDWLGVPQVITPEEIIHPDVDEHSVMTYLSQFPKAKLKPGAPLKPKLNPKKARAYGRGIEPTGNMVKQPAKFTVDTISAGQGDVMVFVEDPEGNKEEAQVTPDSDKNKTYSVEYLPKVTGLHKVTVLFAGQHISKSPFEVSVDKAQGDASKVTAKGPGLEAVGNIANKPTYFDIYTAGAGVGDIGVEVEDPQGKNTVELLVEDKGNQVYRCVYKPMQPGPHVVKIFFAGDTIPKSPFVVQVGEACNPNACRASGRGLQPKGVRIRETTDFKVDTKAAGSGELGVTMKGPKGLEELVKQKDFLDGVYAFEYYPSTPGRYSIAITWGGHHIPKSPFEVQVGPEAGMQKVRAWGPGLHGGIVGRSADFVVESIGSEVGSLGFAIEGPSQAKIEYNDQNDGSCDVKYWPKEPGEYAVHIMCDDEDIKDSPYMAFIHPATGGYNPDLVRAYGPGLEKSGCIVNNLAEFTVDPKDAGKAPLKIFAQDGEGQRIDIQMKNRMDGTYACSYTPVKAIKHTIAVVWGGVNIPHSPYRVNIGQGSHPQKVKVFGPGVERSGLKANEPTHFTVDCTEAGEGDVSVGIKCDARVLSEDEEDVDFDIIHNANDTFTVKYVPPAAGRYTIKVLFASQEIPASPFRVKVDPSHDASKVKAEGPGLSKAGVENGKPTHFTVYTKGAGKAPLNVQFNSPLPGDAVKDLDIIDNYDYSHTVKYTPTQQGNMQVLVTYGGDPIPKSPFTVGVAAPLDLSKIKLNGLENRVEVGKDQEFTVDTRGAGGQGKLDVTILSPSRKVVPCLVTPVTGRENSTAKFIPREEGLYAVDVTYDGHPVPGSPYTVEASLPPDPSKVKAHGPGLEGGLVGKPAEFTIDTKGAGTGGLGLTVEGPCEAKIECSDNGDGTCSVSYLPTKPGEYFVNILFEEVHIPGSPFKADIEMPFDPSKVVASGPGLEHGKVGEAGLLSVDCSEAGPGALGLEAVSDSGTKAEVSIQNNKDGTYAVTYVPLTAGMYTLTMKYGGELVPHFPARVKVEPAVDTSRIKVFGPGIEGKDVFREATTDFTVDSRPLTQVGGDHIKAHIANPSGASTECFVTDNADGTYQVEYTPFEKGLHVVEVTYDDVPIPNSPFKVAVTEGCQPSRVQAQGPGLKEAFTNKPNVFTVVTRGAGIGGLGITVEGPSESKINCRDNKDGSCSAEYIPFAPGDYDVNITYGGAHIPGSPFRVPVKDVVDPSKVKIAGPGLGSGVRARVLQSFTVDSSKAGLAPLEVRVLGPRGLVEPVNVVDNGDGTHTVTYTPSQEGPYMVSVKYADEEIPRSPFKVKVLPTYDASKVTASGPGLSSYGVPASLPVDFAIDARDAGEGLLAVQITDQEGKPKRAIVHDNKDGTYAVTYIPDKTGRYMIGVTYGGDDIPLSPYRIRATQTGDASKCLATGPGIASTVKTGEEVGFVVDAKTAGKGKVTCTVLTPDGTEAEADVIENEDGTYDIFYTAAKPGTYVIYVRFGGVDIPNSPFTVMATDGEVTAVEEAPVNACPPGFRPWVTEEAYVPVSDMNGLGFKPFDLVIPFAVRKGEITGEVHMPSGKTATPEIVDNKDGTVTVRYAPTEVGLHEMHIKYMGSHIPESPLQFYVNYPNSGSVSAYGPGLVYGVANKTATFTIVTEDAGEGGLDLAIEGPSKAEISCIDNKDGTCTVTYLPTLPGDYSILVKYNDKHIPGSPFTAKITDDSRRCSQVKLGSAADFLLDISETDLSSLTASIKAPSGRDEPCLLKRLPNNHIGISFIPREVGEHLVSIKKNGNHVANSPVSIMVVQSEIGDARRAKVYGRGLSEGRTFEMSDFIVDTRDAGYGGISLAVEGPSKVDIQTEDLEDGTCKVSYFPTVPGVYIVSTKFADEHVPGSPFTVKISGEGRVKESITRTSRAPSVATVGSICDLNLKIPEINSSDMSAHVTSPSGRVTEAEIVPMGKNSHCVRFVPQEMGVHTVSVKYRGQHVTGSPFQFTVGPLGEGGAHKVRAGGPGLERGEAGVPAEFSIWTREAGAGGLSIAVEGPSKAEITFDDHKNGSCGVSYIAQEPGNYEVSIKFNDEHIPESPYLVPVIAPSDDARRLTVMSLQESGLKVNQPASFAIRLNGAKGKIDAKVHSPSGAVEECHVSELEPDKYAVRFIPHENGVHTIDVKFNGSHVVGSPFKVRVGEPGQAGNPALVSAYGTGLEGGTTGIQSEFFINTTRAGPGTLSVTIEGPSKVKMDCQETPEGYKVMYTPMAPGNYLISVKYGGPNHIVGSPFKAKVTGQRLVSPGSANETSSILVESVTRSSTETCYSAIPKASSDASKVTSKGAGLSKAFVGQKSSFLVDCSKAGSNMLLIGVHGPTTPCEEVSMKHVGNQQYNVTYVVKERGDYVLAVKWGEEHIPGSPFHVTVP

| Target | lysine labeling ratio R10:1 |
| --- | --- |
| EEF2 (lysine site: K445) (UniProt P13639) | 2.7 |
| FLNB (lysine site: K987) (UniProt O75369) | 5.99 |
| LAMC1 (lysine site: K1041) (UniProt P11047) | 2.18 |
| LAMP1 (lysine site: K137) (UniProt P11279) | 2.74 |
| SPTAN1 (lysine site: K803) (UniProt Q13813) | 1.86 (active) |
| SLC3A2 (lysine site: K257) (UniProt P08195) | 1.64 (active) |
| UniProt Q9Y653 (lysine site: K215) | 4.06 |
| FOLR1 (lysine site: K41) (UniProt P15328) | 1.41 (active) |
| CCT6A (lysine site: K251) (UniProt P40227) | 1.04 (active) |
| EPHB2 (lysine site: K158) (UniProt P29323) | 2.25 |
| LMO7 (lysine site: K305) (UniProt Q8WWI1) | 3.84 |
| PLS3 (lysine site: K346) (UniProt P13797) | 0.842 (active) |
| ENO1 (lysine site: K126) (UniProt P06733) | 3.29 |
| RPL5 (lysine site: K188) (UniProt P46777) | 4.22 |
| UniProt P22413 (lysine site: K503) | 1.89 (active) |
| ATP6V0D1 (lysine site: K77) (UniProt P61421) | 1.33 (active) |
| MSN (lysine site: K165) (UniProt P26038) | 3.56 |
| UniProt Q8WXI7 (lysine site: K13402) | 5.02 |
| PSMD2 (lysine site: K551) (UniProt Q13200) | 2.34 |
| UniProt P55072 (lysine site: K236) | 2.76 |

| Target | lysine labeling ratio R10:1 |
| --- | --- |
| UniProt Q15149 (lysine site: K3027) | 2.74 |
| PVR (lysine site: K90) (UniProt P15151) | 3.33 |
| ATAD3B (lysine site: K505) (UniProt Q5T9A4) | 0.98 (active) |
| IGF2R (lysine site: K2197) (UniProt P11717) | 8.12 |
| UniProt P08727 (lysine site: K118) | 3.16 |
| MYH9 (lysine site: K1867) (UniProt P35579) | 2.53 |
| UniProt Q13275 (lysine site: K62) | 3.35 |
| UniProt P15941 (lysine site: K1125) | 3 |
| SPTAN1 (lysine site: K1274) (UniProt Q13813) | 3.51 |
| UniProt Q9NYQ6 (lysine site: K2118) | 2.31 |
| ANXA3 (lysine site: K154) (UniProt P12429) | 3.32 |
| NUCB2 (lysine site: K184) (UniProt P80303) | 2.65 |
| FRAS1 (lysine site: K1158) (UniProt Q86XX4) | 1.34 (active) |
| PSEN1 (lysine site: K109) (UniProt P49768) | 2.61 |
| SLC39A6 (lysine site: K164) (UniProt Q13433) | 7.08 |
| UniProt P62249 (lysine site: K73) | 3.59 |
| SLC25A13 (lysine site: K408) (UniProt Q9UJS0) | 2.67 |
| UniProt Q16790 (lysine site: K133) | 8.23 |
| UniProt P05787 (lysine site: K130) | 9.55 |
| HSPB1 (lysine site: K123) (UniProt P04792) | 2.35 |

— the supplement of paper PMC11001985
